Bcl-xL primary = inhibitors of human Bcl-xL; inhibition, % at 10.9 µM; 0.7% of 320,000 active; Q07817; GST-Bcl-xL / FITC-Bim BH3 peptide fluorescence polarization; AID 2129;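 active = inhibition above the mean of all tested compounds plus 3 SD, cutoff set per campaign, cut at about 30% in these data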;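 also: 0% = DMSO wells and 100% = unlabeled Bim-BH3 peptide competitor; inhibitors lower millipolarization by displacing the labeled peptide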
Target sequence (Q07817 whole entry, looked up): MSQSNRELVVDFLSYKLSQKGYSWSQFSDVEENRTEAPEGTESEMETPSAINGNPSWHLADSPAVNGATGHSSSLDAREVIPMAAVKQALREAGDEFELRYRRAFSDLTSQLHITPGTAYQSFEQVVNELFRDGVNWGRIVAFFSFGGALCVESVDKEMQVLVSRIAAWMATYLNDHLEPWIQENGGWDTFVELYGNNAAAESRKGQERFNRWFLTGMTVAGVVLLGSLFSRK
Mcl1-Bid inh = Mcl-1/Bid interaction inhibition; TR-FRET Mcl-1/Bid-Dy647 peptide binding, 1536-well; inhibition, % at 21.7 µM; 0.97% of 220,000 active;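 active = compounds that cut the binding signal by more than half at the single screening dose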;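 also: His-tagged Mcl-1 with europium anti-His antibody binding Bid BH3 peptide; 0% = Mcl-1 plus peptide wells and 100% = peptide-only wells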
Target sequence (Q07820 whole entry, looked up): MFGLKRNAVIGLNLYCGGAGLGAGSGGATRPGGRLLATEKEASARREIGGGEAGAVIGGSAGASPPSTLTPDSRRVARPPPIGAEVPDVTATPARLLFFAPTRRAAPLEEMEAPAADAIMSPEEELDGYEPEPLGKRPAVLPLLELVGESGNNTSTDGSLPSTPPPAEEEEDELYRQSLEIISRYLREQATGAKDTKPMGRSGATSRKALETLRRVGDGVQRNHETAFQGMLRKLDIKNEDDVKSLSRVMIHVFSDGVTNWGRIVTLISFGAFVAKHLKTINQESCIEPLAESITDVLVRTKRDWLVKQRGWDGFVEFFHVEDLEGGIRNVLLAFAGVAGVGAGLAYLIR
GLD-1 TGE inh = GLD-1-TGE RNA interaction inhibition (C. elegans); inhibition, % at 5.96 µM; AID 2280; purified GLD-1 + fluorescein TGE RNA, fluorescence polarization; Q17339; 0.44% of 320,000 active;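 active = percent inhibition above a per-plate cutoff, the plate mean of test compounds plus 3 SD, cut at about 30% in these data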;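 also: 0% = DMSO wells with GLD-1 and probe and 100% = wells lacking GLD-1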
Mcl-1 Bim block = human Bim-Mcl-1 interaction inhibition | Q07820 | Bead-based flow cytometry, Bim peptide-Mcl-1 binding | inhibition, % at 10 µM | 0.1% of 190,000 active | AID 1009; in the data active = inhibition above about 40%;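 also: 0% = no compound tracer wells and 100% = peptide blocker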
Mcl1 Noxa PPI = disrupts binding of human Mcl-1 to Noxa peptide. inhibition, % at 21.7 µM. TR-FRET Mcl-1/Noxa peptide binding, 2 h. 1.5% of 220,000 active;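 active = compounds that cut the protein-peptide binding signal by more than 50% relative to plate controls in a single-dose test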;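 also: His-tagged Mcl-1 with rhodamine Noxa BH3 peptide and terbium anti-His antibody; 0% = Mcl-1 plus Noxa peptide wells and 100% = peptide-only wells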
MCL1-BIM inh = MCL1-BIM-BH3 interaction inhibition (human); GST-MCL1 / FITC-Bim-BH3 fluorescence polarization; inhibition, % at 10.9 µM; 0.68% of 320,000 active;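 active = inhibition above the mean inhibition of all tested compounds plus 3 SD, set per campaign, cut at about 40% in these data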;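 also: 0% = DMSO wells and 100% = unlabeled Bim-BH3 peptide control; higher means more loss of mP so more displacement of Bim peptide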
Bcl-xL conf = counter-screen for MCL1 inhibitors: confirmation of human Bcl-xL inhibitors. 54% of 1,700 active. GST-Bcl-xL / FITC-Bim BH3 peptide FP binding. shares compounds with MCL1-BIM inh. inhibition, % at 10.9 µM;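 active = inhibition above a cutoff equal to the mean inhibition of all tested compounds plus 3 SD, cut at about 30% in these data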;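 also: 0% = DMSO wells and 100% = unlabeled Bim BH3 control peptide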
MCL1 inh confirm = confirmation of human MCL1 and BIM-BH3 interaction inhibitors; shares compounds with MCL1-BIM inh; GST-MCL1 / FITC-Bim-BH3 fluorescence polarization; inhibition, % at 10.9 µM; 61% of 1,700 active;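 active = inhibition above the average of all tested compounds plus 3 SD, cut at about 40% in these data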;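 also: 0% = DMSO wells and 100% = unlabeled Bim-BH3 control peptide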
Starred values were filed as active, the others as inactive; . = no result given; + = active, no number. Rows were chosen to be rich in hits. Some 2.3% of all compounds tested hit in one or more screens of this group.

SMILES | Bcl-xL primary | Mcl1-Bid inh | GLD-1 TGE inh | Mcl-1 Bim block | Mcl1 Noxa PPI | MCL1-BIM inh | Bcl-xL conf | MCL1 inh confirm
CCCCn1c(=O)[nH]c2nc3cc(N)ccc3nc2c1=O | + | -64.1 | + | -1.0 | -140.5 | + | + | +
N#Cc1cccc(NC(=O)CSc2sc3c(O)cc(=O)[nH]c3c2C#N)c1 | 1.4 | . | 0.2 | . | . | -4.3 | . | .
O=C(O)CN1C(=O)/C(=C\c2cc(Br)ccc2OCc2ccc([N+](=O)[O-])cc2)SC1=S | 27.6 | . | -0.9 | . | . | 72.3* | 37.2* | 61.3*
CCOC(=O)CN1C(=O)S/C(=C\c2ccc(-c3cccc(C(=O)O)c3C)o2)C1=O | 0.2 | . | 0.9 | . | . | -4.0 | . | .
Cc1ccc2nc(-c3ccc(O)c(O)c3)cn2c1 | 22.6 | . | 9.4 | . | . | 40.0* | 60.6* | 82.3*
COc1ccc2nc(N3CCCC3)c(C#N)cc2c1 | 73.5* | 1.4 | 49.0* | 0.0 | 5.3 | 66.9* | 115.0* | 130.0*
COc1ccccc1CNC(=O)COC(=O)c1cc(-c2ccco2)nc2ccccc12 | 29.1 | 32.5 | 10.4 | 3.0 | 92.2* | 71.8* | 34.5* | 71.0*
Cc1cc(=O)nc2c3ccccc3n(C(C)C(=O)NCCC(C)C)n12 (stereo not given) | 3.5 | 13.8 | -1.9 | . | -10.6 | 5.2 | . | .
Cn1nnnc1SCC(=O)Nc1ncc(Cl)cc1Cl | 0.2 | . | -0.5 | . | . | 2.3 | . | .
Cc1nnc(C)c2c(C)n(-c3ccccc3N)c(C)c12 | 95.8* | -61.3 | 45.6* | 0.0 | 5.0 | 94.0* | 13.5 | 14.4
COC(=O)/C(=N/Nc1ccc(C)cc1)N1CCCc2ccccc21 | 1.9 | -95.0 | 2.9 | -3.0 | -2.5 | 3.9 | . | .
O=C(NCC1CCCO1)c1cc(-c2ccco2)nc2ccccc12 (stereo not given) | 54.7* | -53.0 | 39.2* | 2.0 | 41.7 | 66.6* | 11.8 | 24.2
O=C(O)CN1C(=O)/C(=C\c2cc(Br)ccc2OCc2ccccc2F)SC1=S | 17.7 | . | -5.4 | . | . | 45.6* | 19.8 | 24.6
CCOCCCn1c(=NC(=O)c2cccs2)c(C#N)cc2c(=O)n3ccccc3nc21 | 90.8* | -9.4 | 54.6* | . | 20.2 | 97.4* | 62.0* | 74.9*
COc1cccc(CN2CC(C(=O)N(C)Cc3ccc(C)cc3)CCC2=O)c1 (stereo not given) | 9.9 | . | -3.2 | . | . | 6.8 | . | .
CC(=O)NC1(C(F)(F)F)C(=O)Nc2c1c(=O)[nH]c(=O)n2CCc1ccccc1 (stereo not given) | 1.5 | -5.9 | 0.9 | . | 17.1 | 0.8 | . | .
NC(=O)C1=C[C@H](C2CCCCC2)C[C@H](OCc2ccc(CO)cc2)O1 | 6.6 | -0.9 | 6.6 | 1.0 | 7.6 | -0.8 | . | .
Cc1ccccc1NC(=O)CSc1nnc(-c2ccco2)c(-c2ccco2)n1 | 27.0 | 47.1 | 5.2 | 0.0 | 87.4* | 52.4* | 35.0* | 86.2*
COc1ccc(Cl)cc1NC(=O)N1CCC(C)CC1 | 5.6 | -14.8 | 5.3 | -2.0 | -5.7 | 10.0 | . | .
Cc1ccc(COC(=O)c2ccc3ccccc3n2)cc1 | 5.2 | . | 1.9 | . | . | 6.5 | . | .
CC(C)N=c1cc2n(-c3ccc(Cl)cc3)c3ccccc3nc-2cc1Nc1ccc(Cl)cc1 | 78.0* | . | 28.7 | . | . | 117.8* | + | +
CC1=CC(=Nc2c(C)n(C)n(-c3ccccc3)c2=O)C=CC1=O | 125.3* | -113.6 | 75.6* | . | 21.0 | 126.2* | 28.4 | 24.7
N#Cc1c(SCC(=O)Nc2nccs2)sc2c(O)cc(=O)[nH]c12 | 17.4 | . | -4.6 | . | . | 49.6* | 15.4 | 14.4
COc1ccc2[nH]c(C(=O)Nc3ncc(C)cc3Br)cc2c1 | 13.6 | -8.4 | 8.2 | . | -5.2 | 51.9* | 4.2 | 1.3
COc1ccc(C2C(C(=O)/C=C/c3ccco3)=C(O)C(=O)N2CCN2CCOCC2)cc1 (stereo not given) | 22.6 | -47.3 | 9.3 | 4.0 | 19.1 | 20.9 | . | .
SMILES | Bcl-xL primary | Mcl1-Bid inh | GLD-1 TGE inh | Mcl-1 Bim block | Mcl1 Noxa PPI | MCL1-BIM inh | Bcl-xL conf | MCL1 inh confirm
O=C(Cc1cccc2ccccc12)Nc1ccccc1 | 0.7 | . | -0.2 | . | . | 3.1 | . | .
COc1ccc(C(=O)OCC(=O)Nc2ncc([N+](=O)[O-])s2)cc1OC | 22.9 | . | -2.5 | . | . | 73.8* | 28.0 | 57.6*
Nc1ccc2nc3c(=O)n(C4CCCCC4)c(=O)[nH]c3nc2c1 | + | -91.3 | + | . | -123.7 | + | 190.8* | +
Cc1cccc(C(=O)c2c[nH]cc2-c2ccccc2)c1 | -0.5 | -61.3 | 7.5 | -6.0 | 8.7 | 2.2 | . | .
CCOC(=O)Nc1ccc(NCc2ccc(F)cc2)nc1N | 141.4* | . | 132.3* | . | . | 191.2* | 35.6* | 30.6
O=C(OCC#CCSc1nnc(-c2ccccc2)o1)c1ccco1 | 2.4 | -22.0 | -1.8 | -3.0 | 9.7 | -1.8 | . | .
CC1CCc2sc(C(=O)Nc3ccc(C(N)=O)cc3)cc2C1 (stereo not given) | -8.4 | -21.9 | -3.9 | . | 21.6 | -0.9 | . | .
O=C(CN1C(=O)/C(=C/c2ccccc2F)Sc2ccccc21)N1CCN(c2ccccn2)CC1 | -3.0 | -17.6 | -0.7 | -1.0 | -9.6 | -10.9 | . | .
Cc1ccc2c(c1)c(=O)c1c3n2CCN(C(=O)CCl)C3CC1 (stereo not given) | 48.5* | -0.9 | 14.1 | 2.0 | 22.1 | 54.8* | 30.4* | 43.8*
N#Cc1c(SCC(=O)Nc2nc3ccccc3s2)sc2c(O)cc(=O)[nH]c12 | 30.6* | . | 1.3 | . | . | 57.3* | 26.4 | 71.6*
Cc1ccc(-n2nc3c(=O)n(CCCC(=O)NCc4cccc(F)c4)nc(C)c3c2C)cc1 | 8.5 | . | 4.6 | . | . | 5.6 | . | .
CCn1c(SCC(=O)N/N=C/c2ccc(O)c(OC)c2)nc2ccccc21 | -1.6 | -21.5 | 0.4 | 0.0 | 24.0 | -2.5 | . | .
CC(C)[C@@H](COc1ccccc1)N1CCN(Cc2ccccc2)CCC1=O | -1.6 | . | 0.5 | . | . | -7.3 | . | .
COc1cc(C(=O)Nc2nnc(S(=O)(=O)N3CCCCCC3)s2)cc(OC)c1OC | 2.0 | . | 1.7 | . | . | 5.4 | . | .
CCOc1ccc(Nc2cc(C)c3ccccc3n2)cc1 | 0.8 | . | -1.1 | . | . | -4.6 | . | .
CCn1c(SCC(=O)c2ccc(O)c(O)c2)nnc1-c1ccccc1OC | 10.2 | -81.3 | -6.4 | 1.0 | 8.4 | 44.8* | 13.9 | 40.8*
CCc1nnc(NC(=O)c2cc(-c3ccco3)nc3ccccc23)s1 | 24.4 | -31.4 | 5.9 | 1.0 | 82.1* | 51.2* | 31.6* | 72.3*
O=c1c2c(nc3nc(NCc4ccccc4Cl)[nH]n13)CCC2 | -1.5 | -18.4 | -3.2 | -1.0 | -1.5 | 1.2 | . | .

Bioassay records (PubChem BioAssay)
